Results filed as inconclusive are left out. Entries that show only a call come without a potency. Active and inactive are the calls of the source. Unless noted, calls follow the shape of the dose curve; as a rule, active = well fitted curve in the direction sought with a large enough effect; inconclusive = small, poorly fitted or top-dose-only effect, or another doubt; inactive = no such curve, though single readings can be large; an effect the other way counts as inactive or inconclusive.
Tests used:
[1] = Confirmation and Secondary Assay for Modulators of Hemoglobin Beta Chain Splicing at IVS2 654 locus (AID 910);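 also: HeLa cells stably carrying EGFP split by mutant beta-globin IVS2-654 intron; per-well total GFP intensity by laser scanning cytometry after 2-day treatment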
Outline: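 Readout: per-well total peak green fluorescence (488 nm ex, 500–520 nm em) from objects 5–250 µm, reflecting correct splicing of an EGFP-654 reporter. Compounds were applied for 2 days at 37 °C to overnight-plated HeLa EGFP-654 cells; controls were DMSO and 500 nM IVS2-654 PNA.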

[2] = Confirmation and Secondary Assay for Modulators of Hemoglobin Beta Chain Splicing at IVS2 705 locus (AID 930);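 also: HeLa cells stably expressing the EGFP-705 splicing reporter; series mostly up to about 46 µM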
Outline: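 HeLa cells stably carrying EGFP interrupted by mutant beta-globin IVS2-705 intron (CMV-driven) were seeded at 500 cells/well, treated next day with compound for 2 days at 37C; corrected splicing restores EGFP, read as total peak GFP intensity per well.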

[3] = qHTS Assay for Identification of Small Molecule Agonists for Thrombopoietin (TPO) Signaling Pathway (AID 917)
Outline: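 Human TPO receptor–transfected Ba/F3 cells (murine, IL-3-dependent) in IL-3-deficient medium; compounds plus TPO at EC50, 26 pM final; 24 hrs, 37 C; GpIIb-luciferase luminescence after 10 min RT detection.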

[4] = target: Muscarinic acetylcholine receptor M1 (Rattus norvegicus) (UniProt P08482); assay: qHTS Assay for Antagonists of Acetylcholine Muscarinic M1 Receptor: Measurement of IP-One Response (AID 944); also: nearly all actives have a fitted effect of over 75% in size
Outline: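 Antagonist mode with rat M1 receptor transfected into CHO cells. Compound is added first for 10 min, carbachol at its EC80 follows for 30 min, and lysis reagents then allow TR-FRET detection of accumulated IP1.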

[5] = target: Pyruvate kinase (Leishmania mexicana) (UniProt Q27686); assay: qHTS Validation Assay for Inhibitors of Leishmania Mexicana Pyruvate Kinase (AID 945)
Outline: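 LmPYK E451W 0.2 nM; 0.5 mM PEP, 0.1 mM ADP, 7 mM MgCl2, 50 mM KCl, imidazole pH 7.2, 0.01% Tween 20, 0.05% BSA; 1 h RT; PKLight luminescence; DMSO-normalized.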

[6] = target: Pyruvate kinase PKM (Homo sapiens) (UniProt P14618); assay: qHTS Assay for Activators of Human Muscle Pyruvate Kinase (AID 954; active = well fitted curve in the direction sought with a large enough effect, not every such curve was filed as active)
Outline: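 ATP production by PKM2 detected via luciferase luminescence after 1 h room-temperature reaction (0.1 nM enzyme, PEP at Km 0.5 mM, ADP 0.1 mM, pH 7.2 imidazole buffer). Inhibition scaled to no-enzyme control; activation referenced to 0.3 nM enzyme wells.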

[7] = target: Alpha-galactosidase A (Homo sapiens) (UniProt P06280); assay: Counterscreen for Glucocerebrosidase Inhibitors: qHTS Assay for Human alpha-Galactosidase at pH 4.5 (AID 992)
Outline: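 Fluorogenic 1536-well qHTS at pH 4.5 (citrate, Tween-20): 2 nM enzyme, 80 uM 4-MU-alpha-galactoside, 20 min room temperature, NaOH/glycine stop. Titration 0.7 nM to 77 uM, data normalized to no-enzyme and full-activity controls, Hill-fitted AC50.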

[8] = target: alpha-glucosidase (Oryza sativa, rice) (UniProt Q653V4); assay: Counterscreen for Glucocerebrosidase Inhibitors: qHTS Assay for Rice alpha-Glucosidase at pH 5.0 (AID 997)
Outline: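 Endpoint fluorogenic assay at pH 5.0: compounds (0.7 nM to 77 uM) titrated against 4 nM rice enzyme and 400 uM 4-MU-alpha-glucoside for 20 min at room temperature; NaOH/glycine stop, read ex 365/em 440 nm, Hill-fitted AC50.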

[9] = target: Luciferin 4-monooxygenase (Photinus pyralis) (UniProt P08659); assay: Biochemical firefly luciferase enzyme assay for NPC (AID 624030);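 also: purified P. pyralis luciferase at 10 nM with luciferin and ATP substrate; series mostly up to about 59 µM; nearly all actives have a fitted effect of over 70% in size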
Outline: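 Direct inhibition of firefly luciferase enzyme (10 nM final, 50 mM Tris Acetate) assessed by luminescence within 5 minutes. Percent activity scaled between DMSO and PTC124 positive control, with concentration-effect curves classified by fit quality and response.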

[10] = target: Cytochrome P450 2D6 (Homo sapiens) (UniProt P10635); assay: Cytochrome P450 family 2 subfamily D member 6 (CYP2D6) small molecule antagonists: luciferase biochemical (cell-free) qHTS assay (AID 1645840; active = well fitted curve in the direction sought with a large enough effect in the repeat runs; an effect the other way counts as inactive or inconclusive; also: nearly all actives have a fitted effect of over 55% in size; also: potency is read from the fitted curve at half-maximal effect)
Outline: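 P450-Glo CYP2D6 system: proluciferin substrate converted by enzyme to luciferin, read by luminescence proportional to activity. Enzyme-substrate mix with compound 10 min at room temperature, then NADPH regeneration 1 h before detection reagent.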

[11] = target: Cytochrome P450 2C9 (Homo sapiens) (UniProt P11712); assay: Cytochrome P450 family 2 subfamily C member 9 (CYP2C9) small molecule antagonists: luciferase biochemical (cell-free) qHTS assay (AID 1645842; active = well fitted curve in the direction sought with a large enough effect in the repeat runs; an effect the other way counts as inactive or inconclusive; also: series mostly up to about 57 µM; nearly all actives have a fitted effect of over 55% in size)
Outline: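 P450-Glo CYP2C9 system: proluciferin substrate with enzyme in mix containing 0.4% BSA, 10 min at room temperature, then NADPH regeneration solution added and incubated 1 h at 37C. Detection reagent stopped reaction; luminescence read after 20 min as RLU.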

[12] = target: Glutathione peroxidase 1 (Homo sapiens) (UniProt P07203); assay: Primary qHTS Assay for Inhibitors of Recombinant Selenoprotein Glutathione Peroxidase 1 (GPX1) (AID 1845191); also: nearly all actives have a fitted effect of over 65% in size
Outline: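 NADPH consumption tracked by fluorescence at 340/450 nm between t=0 and t=15 min, room temperature. Final mix: 10 nM GPX1, 100 nM glutathione reductase, 1 mM GSH, 0.5 mM NADPH, 0.5 mM cumene hydroperoxide, 0.01% BSA; 30 min compound–enzyme preincubation.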

[13] = target: Rap guanine nucleotide exchange factor 3 (Homo sapiens) (UniProt O95398); assay: Confirmatory qHTS for antagonist of cAMP-regulated guanine nucleotide exchange factor 3 (EPAC1) (AID 1645880); also: nearly all actives have a fitted effect of over 55% in size; also: potency is read from the fitted curve at half-maximal effect
Outline: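 Released BODIPY-GDP fluoresces less than Rap1-bound BODIPY-GDP; the signal is followed at 480/540 nm at 5-min intervals over 30 min, after 5 min at room temperature. Reactions contain 100 nM EPAC1, 250 nM RAP1B-BODIPY-GDP and 50 uM GDP; results are normalized to ATA and DMSO.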

[14] = target: Rap guanine nucleotide exchange factor 4 (Homo sapiens) (UniProt Q8WZA2); assay: Confirmatory qHTS for agonist of cAMP-regulated guanine nucleotide exchange factor 4 (EPAC2) (AID 1645884);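 also: nucleotide exchange releases bodipy-GDP from Rap1 and this lowers its fluorescence; nearly all actives have a fitted effect of over 65% in size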
[15] = NCATS anti-infectives library activity on HEK293 viability as a counter-qHTS vs the C. elegans viability qHTS (AID 1745854);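 also: HEK293 cells exposed to compounds for 24 hr before the viability read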
Outline: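 Counter-screen for cytotoxicity: HEK293, 24 hr, 37C, compounds up to 41.7 uM final (a dilution series, 1:5). Readout CellTiter-Glo luminescence, 10 min RT. Digitonin control, […] uM final.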

[16] = target: Muscarinic acetylcholine receptor M1 (Rattus norvegicus) (UniProt P08482); assay: qHTS Assay for Antagonists of Acetylcholine Muscarinic M1 Receptor: Kinetic Measurement of Intracellular Calcium Response (AID 943);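 also: Fluo-4 calcium signal as peak divided by basal fluorescence over 4 min; series mostly up to about 35 µM; nearly all actives have a fitted effect of over 75% in size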
Outline: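 Antagonism is measured as inhibition of the carbachol-evoked calcium rise in CHO cells transfected with rat M1. Cells are dye-loaded, exposed to compound for 10 min, then stimulated with 100 nM carbachol (EC80).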

[17] = Primary qHTS for inhibitors of nuclear receptor binding SET domain protein 2 (NSD2) in an isogenic RCH-ACV NSD2 p.E1099K mutant (9B) (AID 1645876); also: nearly all actives have a fitted effect of over 70% in size; also: potency is read from the fitted curve at half-maximal effect
[18] = Primary qHTS for inhibitors of nuclear receptor binding SET domain protein 2 (NSD2) in an RCH-ACV wild type WT cells (2C) (AID 1645877); also: nearly all actives have a fitted effect of over 70% in size; also: potency is read from the fitted curve at half-maximal effect
[19] = target: Rap guanine nucleotide exchange factor 4 (Homo sapiens) (UniProt Q8WZA2); assay: Confirmatory qHTS for antagonist of cAMP-regulated guanine nucleotide exchange factor 4 (EPAC2) (AID 1645885); also: potency is read from the fitted curve at half-maximal effect; nearly all actives have a fitted effect of over 25% in size

Sequence of Alpha-galactosidase A (Homo sapiens) (P06280 whole entry, looked up): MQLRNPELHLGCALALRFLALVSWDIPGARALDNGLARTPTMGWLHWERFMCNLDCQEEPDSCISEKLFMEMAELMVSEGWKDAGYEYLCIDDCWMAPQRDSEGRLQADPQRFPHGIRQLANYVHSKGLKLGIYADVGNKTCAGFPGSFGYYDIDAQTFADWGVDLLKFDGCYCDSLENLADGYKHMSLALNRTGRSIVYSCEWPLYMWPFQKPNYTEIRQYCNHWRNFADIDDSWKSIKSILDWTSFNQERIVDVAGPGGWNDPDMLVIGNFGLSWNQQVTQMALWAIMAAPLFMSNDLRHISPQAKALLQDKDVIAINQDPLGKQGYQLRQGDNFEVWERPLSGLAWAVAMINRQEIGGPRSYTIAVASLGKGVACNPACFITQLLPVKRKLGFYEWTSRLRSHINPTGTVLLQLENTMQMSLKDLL
Sequence of Pyruvate kinase (Leishmania mexicana) (Q27686 2-499 E452W): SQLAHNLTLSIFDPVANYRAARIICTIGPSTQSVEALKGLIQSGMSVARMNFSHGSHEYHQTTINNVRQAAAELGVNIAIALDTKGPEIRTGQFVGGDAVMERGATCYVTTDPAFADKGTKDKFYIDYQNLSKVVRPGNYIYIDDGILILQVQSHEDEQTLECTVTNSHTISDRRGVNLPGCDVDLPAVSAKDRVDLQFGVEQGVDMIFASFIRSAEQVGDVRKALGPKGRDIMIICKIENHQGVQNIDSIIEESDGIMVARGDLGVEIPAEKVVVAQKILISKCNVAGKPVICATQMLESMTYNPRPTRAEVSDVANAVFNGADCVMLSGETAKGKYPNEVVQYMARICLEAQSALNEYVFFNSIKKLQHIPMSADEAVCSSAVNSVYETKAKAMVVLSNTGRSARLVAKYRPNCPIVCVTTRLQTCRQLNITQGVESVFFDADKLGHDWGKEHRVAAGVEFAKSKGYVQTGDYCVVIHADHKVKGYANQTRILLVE
Sequence of Glutathione peroxidase 1 (Homo sapiens) (P07203 whole entry, looked up): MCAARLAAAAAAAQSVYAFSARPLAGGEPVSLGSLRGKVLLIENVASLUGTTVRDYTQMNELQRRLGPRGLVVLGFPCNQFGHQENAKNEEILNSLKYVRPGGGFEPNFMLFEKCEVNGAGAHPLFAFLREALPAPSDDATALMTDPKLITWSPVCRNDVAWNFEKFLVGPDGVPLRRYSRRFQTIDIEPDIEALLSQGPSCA
Sequence of Pyruvate kinase PKM (Homo sapiens) (P14618 whole entry, looked up): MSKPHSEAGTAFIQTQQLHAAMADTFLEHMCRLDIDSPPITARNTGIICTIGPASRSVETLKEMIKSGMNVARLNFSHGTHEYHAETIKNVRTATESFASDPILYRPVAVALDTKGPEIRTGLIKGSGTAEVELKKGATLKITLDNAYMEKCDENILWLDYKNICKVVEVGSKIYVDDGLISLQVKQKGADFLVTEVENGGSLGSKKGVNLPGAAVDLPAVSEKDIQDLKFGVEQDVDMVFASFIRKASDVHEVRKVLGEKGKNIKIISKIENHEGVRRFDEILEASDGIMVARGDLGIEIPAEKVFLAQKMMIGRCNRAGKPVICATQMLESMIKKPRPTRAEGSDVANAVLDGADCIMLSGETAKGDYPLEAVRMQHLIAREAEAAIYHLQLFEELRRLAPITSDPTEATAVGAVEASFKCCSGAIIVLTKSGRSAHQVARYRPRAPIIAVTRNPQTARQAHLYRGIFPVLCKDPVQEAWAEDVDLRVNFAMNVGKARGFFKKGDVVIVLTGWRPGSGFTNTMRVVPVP
Sequence of Rap guanine nucleotide exchange factor 3 (Homo sapiens) (O95398 whole entry, looked up): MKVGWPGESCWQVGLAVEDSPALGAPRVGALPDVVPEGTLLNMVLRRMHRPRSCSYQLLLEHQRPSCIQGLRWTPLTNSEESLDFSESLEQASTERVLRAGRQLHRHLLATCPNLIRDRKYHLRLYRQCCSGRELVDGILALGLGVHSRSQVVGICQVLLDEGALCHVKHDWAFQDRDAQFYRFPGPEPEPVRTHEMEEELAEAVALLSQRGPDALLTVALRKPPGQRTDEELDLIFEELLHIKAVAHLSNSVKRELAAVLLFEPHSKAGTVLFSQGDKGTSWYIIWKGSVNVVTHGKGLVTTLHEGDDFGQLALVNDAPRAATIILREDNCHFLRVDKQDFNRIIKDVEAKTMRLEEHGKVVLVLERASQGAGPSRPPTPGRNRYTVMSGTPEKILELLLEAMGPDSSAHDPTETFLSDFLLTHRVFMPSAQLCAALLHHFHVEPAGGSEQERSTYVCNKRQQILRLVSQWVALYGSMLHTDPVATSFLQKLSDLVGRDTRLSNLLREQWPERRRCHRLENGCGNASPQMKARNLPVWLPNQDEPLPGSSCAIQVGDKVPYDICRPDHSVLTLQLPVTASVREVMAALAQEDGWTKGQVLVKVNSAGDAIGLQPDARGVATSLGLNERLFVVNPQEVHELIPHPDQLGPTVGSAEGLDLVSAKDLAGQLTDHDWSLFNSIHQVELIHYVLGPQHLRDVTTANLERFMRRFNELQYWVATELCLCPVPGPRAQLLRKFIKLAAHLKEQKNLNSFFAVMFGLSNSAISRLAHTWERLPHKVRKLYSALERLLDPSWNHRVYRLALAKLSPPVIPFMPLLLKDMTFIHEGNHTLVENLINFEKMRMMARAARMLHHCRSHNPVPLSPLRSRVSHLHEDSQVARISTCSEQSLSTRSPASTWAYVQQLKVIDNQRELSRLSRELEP
Sequence of Rap guanine nucleotide exchange factor 4 (Homo sapiens) (Q8WZA2 whole entry, looked up): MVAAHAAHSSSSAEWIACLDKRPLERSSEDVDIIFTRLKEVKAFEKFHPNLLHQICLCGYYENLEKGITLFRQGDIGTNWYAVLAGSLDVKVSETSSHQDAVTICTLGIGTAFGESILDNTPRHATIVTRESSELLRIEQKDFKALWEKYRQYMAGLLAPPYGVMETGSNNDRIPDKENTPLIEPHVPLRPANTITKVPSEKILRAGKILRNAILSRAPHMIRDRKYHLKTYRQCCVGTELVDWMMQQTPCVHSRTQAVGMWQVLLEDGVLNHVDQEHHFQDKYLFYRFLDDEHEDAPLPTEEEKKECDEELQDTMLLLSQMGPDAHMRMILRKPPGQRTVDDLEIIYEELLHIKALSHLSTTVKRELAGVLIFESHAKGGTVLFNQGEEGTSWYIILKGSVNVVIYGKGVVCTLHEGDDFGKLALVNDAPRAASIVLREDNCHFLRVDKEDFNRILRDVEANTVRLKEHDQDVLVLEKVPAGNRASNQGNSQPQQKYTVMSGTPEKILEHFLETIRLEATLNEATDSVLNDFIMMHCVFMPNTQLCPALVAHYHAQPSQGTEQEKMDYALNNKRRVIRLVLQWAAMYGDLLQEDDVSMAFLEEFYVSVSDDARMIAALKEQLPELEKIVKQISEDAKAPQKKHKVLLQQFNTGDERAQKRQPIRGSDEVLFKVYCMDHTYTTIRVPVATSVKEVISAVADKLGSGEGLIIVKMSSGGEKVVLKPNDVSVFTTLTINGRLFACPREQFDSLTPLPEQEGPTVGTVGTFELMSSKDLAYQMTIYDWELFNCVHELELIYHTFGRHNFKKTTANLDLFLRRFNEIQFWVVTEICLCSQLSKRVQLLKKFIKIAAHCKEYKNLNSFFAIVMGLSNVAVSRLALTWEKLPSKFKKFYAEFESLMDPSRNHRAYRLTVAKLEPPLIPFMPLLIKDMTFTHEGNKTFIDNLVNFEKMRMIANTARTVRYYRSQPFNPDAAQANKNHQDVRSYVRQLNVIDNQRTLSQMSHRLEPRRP
Sequence of Cytochrome P450 2D6 (Homo sapiens) (P10635 whole entry, looked up): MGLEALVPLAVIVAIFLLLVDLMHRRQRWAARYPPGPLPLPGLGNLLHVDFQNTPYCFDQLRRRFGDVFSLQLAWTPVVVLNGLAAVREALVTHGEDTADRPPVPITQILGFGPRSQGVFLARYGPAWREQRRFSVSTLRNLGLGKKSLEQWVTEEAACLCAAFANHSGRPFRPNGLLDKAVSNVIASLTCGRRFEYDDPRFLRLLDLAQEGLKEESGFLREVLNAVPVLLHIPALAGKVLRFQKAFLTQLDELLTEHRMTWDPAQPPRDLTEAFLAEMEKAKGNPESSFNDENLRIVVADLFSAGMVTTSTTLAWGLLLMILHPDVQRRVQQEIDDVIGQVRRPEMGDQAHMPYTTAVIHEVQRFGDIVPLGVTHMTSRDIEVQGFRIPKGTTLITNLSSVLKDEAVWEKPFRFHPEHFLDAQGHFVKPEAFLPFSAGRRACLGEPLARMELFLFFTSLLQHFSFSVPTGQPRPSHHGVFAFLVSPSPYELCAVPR
Sequence of Muscarinic acetylcholine receptor M1 (Rattus norvegicus) (P08482 whole entry, looked up): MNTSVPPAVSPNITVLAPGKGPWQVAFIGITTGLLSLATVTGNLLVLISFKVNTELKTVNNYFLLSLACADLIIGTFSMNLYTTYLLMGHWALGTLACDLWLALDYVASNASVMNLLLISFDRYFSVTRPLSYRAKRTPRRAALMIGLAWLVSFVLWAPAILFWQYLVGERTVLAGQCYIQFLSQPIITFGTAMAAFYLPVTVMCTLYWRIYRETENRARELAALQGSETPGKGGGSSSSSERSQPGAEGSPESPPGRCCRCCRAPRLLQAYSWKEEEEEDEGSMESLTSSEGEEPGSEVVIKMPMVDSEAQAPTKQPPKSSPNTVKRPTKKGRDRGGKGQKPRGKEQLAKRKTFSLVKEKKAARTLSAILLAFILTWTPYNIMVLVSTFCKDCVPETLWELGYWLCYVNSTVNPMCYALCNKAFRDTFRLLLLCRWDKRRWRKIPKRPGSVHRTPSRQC

O=C(O)c1c2ccccc2cc2ccccc12
outcome [1]: inactive
outcome [2]: inactive

N[C@H](C(=O)O)[C@@H]1C[C@@H]1C(=O)O
Potency [3]: inactive
Potency [4]: inactive
Potency [5]: inactive
outcome [6]: inactive
outcome [7]: inactive
outcome [8]: inactive

C[C@@H](C(=O)O)c1ccc(-c2ccccc2)c(F)c1
outcome [1]: inactive
outcome [2]: inactive
Potency [9]: inactive
Potency [10]: inactive
Potency [11]: inactive

O=C1CC[C@H](C(=O)O)N1
Potency [10]: inactive

CCOC(=O)C(CCc1ccccc1)NC1CCc2ccccc2N(CC(=O)O)C1=O (configuration not stated)
outcome [1]: inactive
outcome [2]: inactive
Potency [9]: inactive

Cc1nccn1CC1CCC2C(C1=O)c1ccccc1N2C (configuration not stated)
Potency [10]: 12 µM (active)
Potency [11]: inactive

CC(C)(C)c1ccc(S(=O)(=O)/C=C\C#N)cc1
Potency [5]: inactive
outcome [6]: inactive
outcome [7]: inactive
outcome [8]: inactive

CC(C)=CCC/C(C)=C/CC/C(C)=C/CC/C(C)=C/CO
outcome [1]: inactive
outcome [2]: inactive

Cc1ccc(NC2=CC(=O)c3sc(C)nc3C2=O)cc1
Potency [12]: inactive

COc1cc(CNC(=O)CCCC/C=C\C(C)C)ccc1O
Potency [13]: inactive
outcome [14]: inactive
outcome [15]: inactive

N[C@H](Cc1ccc(Cl)cc1)C(=O)O
outcome [1]: inactive
outcome [2]: inactive
Potency [16]: inactive
Potency [5]: inactive
outcome [6]: inactive
outcome [7]: inactive
outcome [8]: inactive

C[C@H]1C=C2C=C[C@H](C)[C@H](CC[C@@H]3C[C@@H](O)CC(=O)O3)[C@H]2[C@@H](OC(=O)[C@@H](C)CCO)C1
outcome [14]: inactive

CCN(CC)CC1CCN(c2ncc3ncnc(Nc4ccc(F)c(Cl)c4)c3n2)CC1
Potency [17]: 9.2 µM (active)
Potency [18]: 16.4 µM (active)
Potency [12]: inactive

c1ccc(-c2[nH]ncc2-c2ccnc3ccccc23)nc1
Potency [17]: inactive
Potency [18]: inactive
Potency [12]: inactive

CC(C)[C@H](CO)Nc1nc(Nc2cc(N)cc(Cl)c2)c2ncn(C(C)C)c2n1
outcome [14]: inactive

COc1cc(/C=C(\C#N)C(N)=O)cc(CSc2nc3ccccc3s2)c1O
Potency [17]: inactive
Potency [18]: inactive
Potency [12]: inactive

CCOC(=O)C1=C(C)NC(C)=C(C(=O)OC)[C@H]1c1cccc([N+](=O)[O-])c1
outcome [1]: inactive
outcome [2]: inactive
Potency [5]: inactive
outcome [6]: inactive
outcome [7]: inactive
outcome [8]: inactive
Potency [13]: inactive

CCCCC/C=C\C/C=C\C/C=C\C/C=C\CCCC(=O)O
outcome [1]: inactive
outcome [2]: inactive
Potency [13]: 49.8 µM (active)
outcome [14]: inactive
Potency [19]: 44.1 µM (active)

CC[C@H](C)N(C)C(=O)c1cc2ccccc2c(-c2ccccc2Cl)n1
Potency [3]: inactive
Potency [5]: inactive
outcome [6]: inactive
outcome [7]: inactive
outcome [8]: inactive
Potency [13]: inactive
outcome [14]: inactive

c1ccc(-c2n[nH]c3c2oc2ccccc23)cc1
Potency [12]: inactive

CC(C)=CCC/C(C)=C/CC/C(C)=C/CO
outcome [1]: inactive
outcome [2]: inactive
outcome [14]: inactive
Potency [19]: 31.2 µM (active)

O=C1CCc2c(ccc3ccccc23)O1
outcome [15]: inactive

From PubChem BioAssay (NCATS)
